Assay results as given in PubChem BioAssay (Tox21).
Results filed as inconclusive are left out. The source made the active and inactive calls. Unless noted, calls follow the shape of the dose curve; as a rule, active = well fitted curve in the direction sought with a large enough effect in the repeat runs; inconclusive = weak or mixed curves; inactive = no such curve, though single readings can be large; an effect the other way counts as inactive or inconclusive.

Assays:
[1] = qHTS assay for small molecule agonists of the p53 signaling pathway (AID 651631; calls by dose curve; also: nearly all actives have a fitted effect of over 15% in size)
Outline: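 Read-out is beta-lactamase FRET fluorescence measured 2 h after substrate addition at room temperature, in HCT-116 cells with a p53 response element-driven reporter exposed to compounds for 16 h at 37 °C.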

[2] = qHTS assay for small molecules that induce genotoxicity in human embryonic kidney cells expressing luciferase-tagged ATAD5 (AID 651632); also: nearly all actives have a fitted effect of over 15% in size
Outline: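 HEK293T cells carrying luciferase-tagged ATAD5 were given compound or DMSO vehicle and incubated 16 hr at 37C, 5% CO2. Luciferase activity was read after 30 min at room temperature with Amplite; a rise signals genotoxic stress.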

[3] = qHTS assay for small molecule agonists of the p53 signaling pathway - cell viability (AID 651633; calls by dose curve;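 also: p53RE-bla HCT reporter cells with a stable beta-lactamase p53 reporter; series mostly up to about 83 µM; nearly all actives have a fitted effect of over 30% in size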)
Outline: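 p53RE-bla cells, seeded at 4,000 per well and rested 5 h at 37 C/5% CO2, received compounds in DMSO for 16 h at 37 C. CellTiter-Glo was then added, and luminescence was read after 30 min at room temperature to gauge cytotoxicity.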

[4] = qHTS assay for small molecules that induce genotoxicity in human embryonic kidney cells expressing luciferase-tagged ATAD5 - cell viability (AID 651634; calls by dose curve; also: nearly all actives have a fitted effect of over 25% in size)
Outline: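 HEK293T cells carrying luciferase-tagged ATAD5, 2,000 cells/well, exposed to compound for 15.5 hr at 37C. Viability read as live-cell protease activity by CellTiter-Fluor fluorescence after 30 min at 37C.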

[5] = qHTS assay for small molecule disruptors of the mitochondrial membrane potential - cell viability (AID 720634; calls by dose curve;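 also: human HepG2 liver cancer cells; series mostly up to about 83 µM; nearly all actives have a fitted effect of over 20% in size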)
Outline: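 HepG2 cells, 2,000 per well, attached overnight, then treated 1 hr at 37 C, 5% CO2. Viability read as ATP by CellTiter-Glo luminescence after 30 min at room temperature. Read in the same wells as the m-MPI membrane-potential dye assay.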

[6] = qHTS assay for small molecule disruptors of the mitochondrial membrane potential (AID 720635)
Outline: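 HepG2 cells (2,000/well) attached overnight at 37C, then took compound for 1 hr at 37C, 5% CO2. Mito-MPS dye was added for 30 min; fluorescence was read at 490/535 nm (monomers) and 540/590 nm (aggregates).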

[7] = qHTS assay to test for compound auto fluorescence at 590 nm (red) in HepG2 cells (AID 720674)
Outline: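 Rose Bengal sodium served as the red fluorophore standard. HepG2 monolayers (overnight attachment, MEM with 10% FBS) were exposed to test compounds for 1 hr at 37 C and read at Ex 540/Em 590 nm.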

[8] = qHTS assay to test for compound auto fluorescence at 535 nm (green) in HepG2 cells (AID 720675)
[9] = qHTS assay to test for compound auto fluorescence at 460 nm (blue) in HEK293 cells (AID 720678)
Outline: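 Measured: blue fluorescence (Ex 405/Em 460 nm) of compound-treated HEK293 cells, incubated overnight at 37C with 5% CO2 and scaled to triamterene equivalents.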

[10] = qHTS assay to test for compound auto fluorescence at 590 nm (red) in HEK293 cells (AID 720679)
Outline: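 Using HEK293 cells at 2,000 per well, the screen added 23 nL of each compound after cell attachment and incubated overnight (37C, 5% CO2). The plate reader then captured red-label fluorescence, Ex/Em 540/590nm.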
% is scaled to controls: 0 for no effect and ±100 for the full control effect.

O=c1[nH]c(=O)c2ccccc2o1
inactive: outcome [1] | outcome [2] | outcome [3] | Potency [4] | outcome [5] | Potency [6] | outcome [7] | outcome [8] | outcome [9] | outcome [10]

CC(C)(C)c1ccc(C=O)cc1
inactive: outcome [1] | outcome [2] | outcome [3] | Potency [4] | outcome [5] | Potency [6] | outcome [7] | outcome [8] | outcome [9]

NS(=O)(=O)c1cc2c(cc1Cl)NC(CC1CCCC1)NS2(=O)=O (stereo not given)
inactive: outcome [1] | outcome [2] | outcome [3] | Potency [4] | outcome [5] | Potency [6] | fluorescence, relative to Rose Bengal [7] -0.14% [at 18.6 µM] | fluorescence, % of fluorescein control [8] -0.0768% [at 18.6 µM] | fluorescence, % of triamterene [9] -0.024% [at 18.6 µM] | fluorescence, % of fluorescent control [10] -0.246% [at 18.6 µM]

CCCCC(C)C(=O)O (stereo not given)
inactive: outcome [1] | outcome [2] | outcome [3] | Potency [4] | outcome [5] | Potency [6] | outcome [7] | outcome [8] | outcome [9] | outcome [10]

CCOC(=O)CCc1ccccc1
inactive: outcome [1] | outcome [2] | outcome [3] | Potency [4] | outcome [5] | Potency [6] | outcome [7] | outcome [8] | outcome [9] | outcome [10]

C1=CCC(c2ccccc2)CC1 (stereo not given)
inactive: outcome [1] | outcome [2] | outcome [3] | Potency [4] | outcome [5] | Potency [6] | outcome [7] | outcome [8] | outcome [9] | outcome [10]

COc1cc2c3cc1Oc1cc(ccc1O)C[C@@H]1c4c(cc(OC)c(O)c4Oc4ccc(cc4)C[C@@H]3N(C)CC2)CC[N+]1(C)C
inactive: outcome [1] | outcome [2] | outcome [3] | Potency [4] | outcome [5] | Potency [6] | outcome [7] | outcome [8]

COc1cc(C=O)ccc1OC(=O)C(C)C
inactive: outcome [1] | outcome [2] | outcome [3] | Potency [4] | outcome [5] | Potency [6] | outcome [7] | outcome [8] | outcome [9] | outcome [10]

CCCC(C)CC (stereo not given)
inactive: outcome [1] | outcome [2] | outcome [3] | Potency [4] | outcome [5] | Potency [6] | outcome [7] | outcome [8] | outcome [9] | outcome [10]

CCOC(=O)OCC/C(SC(=O)OCC)=C(\C)N(C=O)Cc1cnc(C)nc1N
inactive: outcome [1] | outcome [2] | outcome [3] | Potency [4] | outcome [5] | Potency [6] | outcome [7] | outcome [8] | outcome [9]

CC(=O)c1ccc2c(c1)CCCC2
inactive: outcome [1] | outcome [2] | outcome [3] | Potency [4] | outcome [5] | Potency [6] | outcome [7] | outcome [8]

CCN(CCO)c1cccc(C)c1
inactive: outcome [1] | outcome [2] | outcome [3] | Potency [4] | outcome [5] | Potency [6] | outcome [7] | outcome [8] | outcome [10]

CC(=O)OC(C(=O)c1ccccc1)c1ccccc1 (stereo not given)
inactive: outcome [1] | outcome [2] | outcome [3] | Potency [4] | outcome [5] | outcome [7] | outcome [8] | outcome [9] | outcome [10]

O=C(CN1CCN(Cc2ccc3c(c2)OCO3)CC1)N1c2ccccc2Sc2ccccc21
inactive: outcome [1] | outcome [2] | outcome [3] | Potency [4] | outcome [5] | Potency [6] | outcome [7] | outcome [8] | outcome [9] | outcome [10]

COc1ccc(NS(=O)(=O)c2ccc(N)cc2)nn1
inactive: outcome [1] | outcome [2] | outcome [3] | Potency [4] | outcome [5] | fluorescence, relative to Rose Bengal [7] 0.178% [at 18.6 µM] | fluorescence, % of fluorescein control [8] -0.0175% [at 18.6 µM] | fluorescence, % of triamterene [9] -0.19% [at 18.6 µM]

CC(=O)Nc1ccc(C)cc1
inactive: outcome [1] | outcome [2] | outcome [3] | Potency [4] | outcome [5] | outcome [7] | outcome [8] | outcome [9] | outcome [10]

C=CCOc1cc(Cl)ccc1C(=O)NCCN(CC)CC
inactive: outcome [1] | outcome [2] | outcome [3] | Potency [4] | outcome [5] | outcome [7] | outcome [8] | outcome [9]

O=CN1CCOCC1
inactive: outcome [1] | outcome [2] | outcome [3] | Potency [4] | outcome [5] | outcome [7] | outcome [8] | outcome [9]

FC(F)(F)/C(=N\OCC1OCCO1)c1ccc(Cl)cc1
inactive: outcome [1] | outcome [2] | outcome [3] | Potency [4] | outcome [5] | Potency [6] | outcome [7] | outcome [8] | outcome [9] | outcome [10]

C=CCCCCCCCCCCC
inactive: activation [1] -4.17% [at 8.3 µM] | activation [2] 1.83% [at 8.08 µM] | activity change, negative = cytotoxicity [3] 6.07% [at 8.08 µM] | activity, negative = cytotoxicity [4] -5.67% [at 8.08 µM] | activity change, negative = cytotoxicity [5] 9.56% [at 8.08 µM] | ratio activity, negative = MMP loss [6] -12.5% [at 8.08 µM] | fluorescence, relative to Rose Bengal [7] 0.0415% [at 3.72 µM] | fluorescence, % of fluorescein control [8] 0.103% [at 3.72 µM] | fluorescence, % of fluorescent control [10] -0.0532% [at 3.72 µM]

CC(Cl)COP(=O)(OCC(C)Cl)OCC(C)Cl (stereo not given)
inactive: outcome [1] | outcome [2] | outcome [3] | Potency [4] | outcome [5] | outcome [7] | outcome [8] | outcome [9] | outcome [10]

O=C1CC[C@H](C(=O)N2CCCCC2)N1
inactive: outcome [1] | outcome [2] | outcome [3] | Potency [4] | outcome [5] | Potency [6] | outcome [7] | outcome [8] | outcome [9] | outcome [10]

CC(C)=CC(C)(C)C
inactive: outcome [1] | outcome [2] | outcome [3] | Potency [4] | outcome [5] | outcome [7] | outcome [8] | outcome [9] | outcome [10]

Nc1cc(S(=O)(=O)O)ccc1S(=O)(=O)O
inactive: outcome [1] | outcome [2] | outcome [3] | Potency [4] | outcome [5] | outcome [7] | outcome [8] | outcome [9] | outcome [10]

F[Si-2](F)(F)(F)(F)F
inactive: outcome [1] | outcome [2] | outcome [3] | Potency [4] | outcome [5] | outcome [7] | outcome [8] | outcome [9] | outcome [10]
